Experimental data reported in PubChem BioAssay AID1159580 (chemical genetic matrix, 2015).
Screen size: about 5,500 compounds; about 2,000 (36%) were called active. Inconclusive results (about 18%) are left out. Cut-off read from the data, not from the text of the source: active = normalized growth mostly below about 0.91 (no sharp cut-off); inconclusive = no clear call, values can overlap the other calls; inactive = mostly above about 0.92. The list shows a part of the results.

Test: chemical genetic growth profiling, strain panel (AID 1159580);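 note: tested at 20 µM; growth read once vehicle control cultures reached saturation at 30 °C; 1 = growth at the plate median or of vehicle wells; lower values mean less growth of the strain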
Conditions: growth OD

Measured: normalized growth

C=CCCCCCCCCCCCC(O)CC(O)COC(C)=O (stereo not drawn) (tested in a mixture with another compound)
inactive: S. cerevisiae deletion strains, locus YJL168C, strain set2, active compounds read low 0.992 | S. cerevisiae deletion strains, locus YJL187C, strain SWE1 (second series), active compounds read low 0.967 | S. cerevisiae deletion strains, locus YJL187C, strain SWE1, active compounds read low 0.961 | S. cerevisiae deletion strains, locus YKL068W, active compounds read low 1.01 | S. cerevisiae deletion strains, locus YKL085W, strain MDH1 (second series), active compounds read low 0.943 | S. cerevisiae deletion strains, locus YKL085W, strain MDH1, active compounds read low 0.943 | S. cerevisiae deletion strains, locus YKL160W, strain elf1, active compounds read low 0.923 | S. cerevisiae deletion strains, locus YKR026C, strain gcn3, active compounds read low 0.974 | S. cerevisiae deletion strains, locus YKR091W, strain srl3, active compounds read low 0.975 | S. cerevisiae deletion strains, locus YLL001W, strain dnm1, active compounds read low 0.908 | S. cerevisiae deletion strains, locus YLL026W, active compounds read low 0.968 | S. cerevisiae deletion strains, locus YLL041C, strain sdh2, active compounds read low 0.973 | S. cerevisiae deletion strains, locus YLR039C, strain RIC1, active compounds read low 1.13 | S. cerevisiae deletion strains, locus YLR058C, strain SHM2, active compounds read low 0.947 | S. cerevisiae deletion strains, locus YLR102C, strain apc9, active compounds read low 0.978 | S. cerevisiae deletion strains, locus YLR268W, strain sec22, active compounds read low 0.975 | S. cerevisiae deletion strains, locus YLR342W, strain FKS1 (second series), active compounds read low 0.824 | S. cerevisiae deletion strains, locus YLR342W, strain FKS1, active compounds read low 0.932 | S. cerevisiae deletion strains, locus YLR357W, strain rsc2, active compounds read low 1.02 | S. cerevisiae deletion strains, locus YLR370C, strain arc18, active compounds read low 0.975 | S. cerevisiae deletion strains, locus YLR384C, strain iki3, active compounds read low 0.97 | S. cerevisiae deletion strains, locus YML016C, strain PPZ1, active compounds read low 1.01 | S. cerevisiae deletion strains, locus YML124C, strain tub3, active compounds read low 0.997 | S. cerevisiae deletion strains, locus YMR058W, strain fet3, active compounds read low 0.953 | S. cerevisiae deletion strains, locus YMR078C, strain ctf18, active compounds read low 0.981 | S. cerevisiae deletion strains, locus YMR125W, strain sto1, active compounds read low 0.942 | S. cerevisiae deletion strains, locus YMR129W, active compounds read low 0.978 | S. cerevisiae deletion strains, locus YMR223W, strain ubp8, active compounds read low 0.928 | S. cerevisiae deletion strains, locus YMR231W, strain pep5, active compounds read low 0.966 | S. cerevisiae deletion strains, locus YMR307W, strain GAS1, active compounds read low 0.869 | S. cerevisiae deletion strains, locus YNL067W, strain RPL9B, active compounds read low 0.995 | S. cerevisiae deletion strains, locus YNL209W, strain ssb2, active compounds read low 0.965 | S. cerevisiae deletion strains, locus YNL248C, strain rpa49, active compounds read low 0.99 | S. cerevisiae deletion strains, locus YNL250W, strain rad50, active compounds read low 1.01 | S. cerevisiae deletion strains, locus YNL271C, strain bni1, active compounds read low 0.947 | S. cerevisiae deletion strains, locus YNL322C, strain KRE1 (second series), active compounds read low 0.973 | S. cerevisiae deletion strains, locus YNR049C, strain mso1, active compounds read low 0.969 | S. cerevisiae deletion strains, locus YOL012C, strain htz1 1.44 | S. cerevisiae deletion strains, locus YOR001W, strain rrp6, active compounds read low 0.943 | S. cerevisiae deletion strains, locus YOR069W, strain VPS5, active compounds read low 0.989 | S. cerevisiae deletion strains, locus YOR070C, strain gyp1, active compounds read low 0.935 | S. cerevisiae deletion strains, locus YOR080W, strain dia2, active compounds read low 0.978 | S. cerevisiae deletion strains, locus YOR106W, strain vam3, active compounds read low 0.875 | S. cerevisiae deletion strains, locus YOR136W, strain idh2, active compounds read low 0.973 | S. cerevisiae deletion strains, locus YOR144C, strain elg1, active compounds read low 0.944 | S. cerevisiae deletion strains, locus YOR265W, strain rbl2, active compounds read low 0.937 | S. cerevisiae deletion strains, locus YOR290C, strain snf2, active compounds read low 0.917 | S. cerevisiae deletion strains, locus YOR316C, strain cot1, active compounds read low 0.984 | S. cerevisiae deletion strains, locus YPL106C, strain sse1, active compounds read low 1.06 | S. cerevisiae deletion strains, locus YPL240C, strain hsp82, active compounds read low 0.958 | S. cerevisiae deletion strains, locus YPL241C, strain CIN2, active compounds read low 1 | S. cerevisiae deletion strains, locus YPR119W, strain clb2, active compounds read low 0.982 | S. cerevisiae deletion strains, locus YPR141C, strain kar3, active compounds read low 1.01
active: S. cerevisiae deletion strains, locus YJL164C, strain tpk1, active compounds read low 0.832 | S. cerevisiae deletion strains, locus YJL166W, strain qcr8, active compounds read low 0.836 | S. cerevisiae deletion strains, locus YKL009W, strain mrt4, active compounds read low 0.864 | S. cerevisiae deletion strains, locus YKR001C, strain vps1, active compounds read low 0.817 | S. cerevisiae deletion strains, locus YLR027C, strain aat2, active compounds read low 0.921 | S. cerevisiae deletion strains, locus YLR221C, strain rsa3, active compounds read low 0.806 | S. cerevisiae deletion strains, locus YLR258W, strain gsy2, active compounds read low 0.906 | S. cerevisiae deletion strains, locus YLR262C, strain YPT6 (second series), active compounds read low 0.823 | S. cerevisiae deletion strains, locus YLR320W, strain mms22, active compounds read low 0.823 | S. cerevisiae deletion strains, locus YLR371W, strain rom2, active compounds read low 0.874 | S. cerevisiae deletion strains, locus YLR418C, strain cdc73, active compounds read low 0.684 | S. cerevisiae deletion strains, locus YML032C, strain rad52, active compounds read low 0.88 | S. cerevisiae deletion strains, locus YML120C, strain ndi1, active compounds read low 0.899 | S. cerevisiae deletion strains, locus YMR205C, strain PFK2, active compounds read low 0.826 | S. cerevisiae deletion strains, locus YNL071W, strain lat1, active compounds read low 0.762 | S. cerevisiae deletion strains, locus YNL233W, strain BNI4, active compounds read low 0.845 | S. cerevisiae deletion strains, locus YNL298W, strain CLA4, active compounds read low 0.824 | S. cerevisiae deletion strains, locus YNL307C, strain MCK1, active compounds read low 0.56 | S. cerevisiae deletion strains, locus YNR052C, strain pop2, active compounds read low 0.898 | S. cerevisiae deletion strains, locus YOL147C, strain pex11, active compounds read low 0.917 | S. cerevisiae deletion strains, locus YOR061W, strain CKA2, active compounds read low 0.672 | S. cerevisiae deletion strains, locus YOR083W, strain WHI5, active compounds read low 0.873 | S. cerevisiae deletion strains, locus YOR184W, strain ser1, active compounds read low 0.446 | S. cerevisiae deletion strains, locus YOR270C, strain vph1, active compounds read low 0.699 | S. cerevisiae deletion strains, locus YPL051W, strain arl3, active compounds read low 0.88 | S. cerevisiae deletion strains, locus YPL078C, strain atp4, active compounds read low 0.882 | S. cerevisiae deletion strains, locus YPR163C, strain tif3, active compounds read low 0.898 | S. cerevisiae deletion strains, locus YPR167C, strain met16, active compounds read low 0.905 | S. cerevisiae deletion strains, strain wtn01, active compounds read low 0.866 | S. cerevisiae strains, strain wild type, active compounds read low 0.796
